According to PubChem BioAssay (NCI):
About 83,000 compounds went through this panel and 20% of them were active in at least one assay; those are over-represented in the sample as a whole.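 Percent growth is the endpoint: 0 to 100 indicates growth inhibition (40 means 60% inhibition), 0 means no net growth, and negative values indicate cell death.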 Unmarked numbers belong to inactive results. Activity calls are given as the source filed them. Rule for the calls: active = growth percent below 10; inactive = the rest.

The molecules below were run on SN12C renal (assay: NCI-60 one-dose screen, 48 h (100 = growth as untreated, 0 = no growth, -100 = all killed)). Conditions: 10 µM unless noted.

SMILES | growth
Nc1cc2ccccc2c(=O)n1NC(=O)c1ccc(I)cc1 | 107%
CC(=O)Nc1cccc(Nc2nc(N[C@H]3CCCc4ccccc43)c3ccccc3n2)c1 | 103%
CCN(CC)C(=O)N/C(N)=N/c1nc2ccccc2s1 | 50.1%
O=C(O)c1cccc(-c2ccc(/C=N/NC(=O)c3[nH]c4ccc(Br)cc4c3-c3ccccc3)o2)c1 | 81.5%
NS(=O)(=O)c1ccc(-n2cc(-c3cccc(NC(=O)c4cc(C(F)(F)F)cc(C(F)(F)F)c4)c3)nn2)cc1 | 74.7%
C[C@H](Nc1nc(NCCc2ccccc2)nc2ccccc12)c1ccccc1 | -94.6% (active)
C(=C\c1cc(/C=C/c2ccccc2)c2ccccc2n1)/c1ccccc1 | 76.8%
C=C1CC[C@@H]2[C@]3(C)COC(c4cn(-c5ccccc5)nc4-c4ccccc4)O[C@@H]3CC[C@@]2(C)[C@@H]1C/C=C1/C(=O)OC[C@H]1O (stereo partly specified) | -67.1% (active)
N#Cc1c(-c2cccc3ccccc23)cc(-c2cccc(OCC(=O)O)c2)[nH]c1=O | 96.8%
O=C(/C=C/c1cccc(OCc2ccc(F)cc2)c1)c1nc2ccccc2[nH]1 | 76.9%
CCOC(=O)C1=C(N)N(c2ccccc2)C2=C(C(=O)CC(C)(C)C2)C1c1cccc(Cl)c1Cl (stereo unspecified) | 63%
CC(C)c1ccc2c(N)c(C(=O)Nc3ccc(C(F)(F)F)cn3)sc2n1 | 70.5%
COc1ccc2cc([C@H](C)C(=O)N/N=C/c3ccc(Br)cc3)ccc2c1 | 97.2%
CC(=O)Oc1ccccc1C(=O)[Se]CC(=O)Nc1cccc(C(F)(F)F)c1 | -80.3% (active)
COc1ccc(NC(=O)c2sc3nc(C(C)C)ccc3c2N)cc1 | 74.1%
CC1=C(C(=O)OCc2ccccc2)C(c2c(O)cc(O)cc2O)n2c(nc3ccccc32)N1 (stereo unspecified) | 74.8%
N#Cc1ccc(/C=N/NC(=O)c2[nH]c3ccc(Br)cc3c2-c2ccccc2)o1 | 5.87% (active)
CC1=C(C(=O)OC(C)C)C(c2cccc(O)c2)NC(=S)N1 (stereo unspecified) | 102%
COc1cc(-c2ccc(/C=N/NC(=O)c3[nH]c4ccc(Br)cc4c3-c3ccccc3)s2)cc(OC)c1OC | 92.6%

SMILES | growth
COc1cc(/C=C/C(=O)c2nnn(-c3ccc(Cl)cc3)c2C)cc(OC)c1OC | 15.5%
CC1=C(C(=O)OCc2ccccc2)C(c2ccc(-n3cncn3)cc2)n2c(nc3ccccc32)N1 (stereo unspecified) | 72.9%
COc1cc(-c2cc(-c3cccc(OCC(=O)O)c3)[nH]c(=O)c2C#N)cc(OC)c1OC | 102%
CSc1ccc(C(=O)Nc2ccc3nn(/C(C#N)=C/c4ccccn4)nc3c2)cc1 | -45.5% (active)
CSc1ccc(NC(=O)c2ccc3nn(/C(C#N)=C/c4ccccn4)nc3c2)cc1 | -65.7% (active)
CC1CCCCN1CCCNC(=O)N/C(N)=N/c1nc2ccccc2s1 (stereo unspecified) | 40.9%
O=C(O)c1ccc(-c2ccc(/C=N/NC(=O)c3[nH]c4ccc(Br)cc4c3-c3ccccc3)s2)cc1 | 11.5%
CSc1ccccc1NC(=O)c1ccc2nnn(/C(C#N)=C/c3ccccn3)c2c1 | -99% (active)
Clc1cccc(Cl)c1/C=C/c1cc(/C=C/c2ccc(Br)cc2)c2ccccc2n1 | 93.2%
C=C1CC[C@@H]2[C@]3(C)COC(c4cn[nH]c4-c4ccc(OC)cc4)O[C@@H]3CC[C@@]2(C)[C@@H]1C/C=C1/C(=O)OCC1O (stereo partly specified) | -14.3% (active)
CSc1ccc(C(=O)Nc2ccc3nnn(/C(C#N)=C/c4ccccn4)c3c2)cc1 | -4.37% (active)
CC(=O)Nc1cccc(Nc2nccc(N[C@@H](C)c3ccccc3)n2)c1 | 15.4%
O=C(N/N=C/c1ccc(-c2ccc(O)cc2)s1)c1[nH]c2ccc(Br)cc2c1-c1ccccc1 | 4.89% (active)
COc1cc(CNC(=O)/C=C/c2ccc3c(c2)OCO3)ccc1OCc1cn(-c2cccc(C(F)(F)F)c2)nn1 | 21.4%
O=C(O)c1ccc(-c2ccc(/C=N/NC(=O)c3[nH]c4ccc(Br)cc4c3-c3ccccc3)o2)cc1 | 5.99% (active)
CCCCOc1ccc(NC(=O)c2sc3nc(C)ccc3c2N)cc1 | 21.1%
Cc1ccc2c(N)c(C(=O)Nc3ccc(-c4ccccc4)cc3)sc2n1 | 65.1%
COc1ccc2nc(Nc3cccc(NC(=O)c4ccc(CN5CCCN(C)CC5)c(C(F)(F)F)c4)c3)ccc2c1 | -65.9% (active)
N#Cc1c(-c2cccnc2)cc(-c2ccc3ccccc3c2)[nH]c1=O | 74.3%

What follows are molecules tested on UO-31 renal in the same assay as above. Conditions: 10 µM unless noted.

SMILES | growth
Nc1cc2ccccc2c(=O)n1NC(=O)c1ccc(I)cc1 | 92%
CC(=O)Nc1cccc(Nc2nc(N[C@H]3CCCc4ccccc43)c3ccccc3n2)c1 | 91.8%
CCN(CC)C(=O)N/C(N)=N/c1nc2ccccc2s1 | 37.7%
O=C(O)c1cccc(-c2ccc(/C=N/NC(=O)c3[nH]c4ccc(Br)cc4c3-c3ccccc3)o2)c1 | 81%
NS(=O)(=O)c1ccc(-n2cc(-c3cccc(NC(=O)c4cc(C(F)(F)F)cc(C(F)(F)F)c4)c3)nn2)cc1 | 102%
C[C@H](Nc1nc(NCCc2ccccc2)nc2ccccc12)c1ccccc1 | -95.9% (active)
C(=C\c1cc(/C=C/c2ccccc2)c2ccccc2n1)/c1ccccc1 | 88.5%
C=C1CC[C@@H]2[C@]3(C)COC(c4cn(-c5ccccc5)nc4-c4ccccc4)O[C@@H]3CC[C@@]2(C)[C@@H]1C/C=C1/C(=O)OC[C@H]1O (stereo partly specified) | -78.1% (active)
N#Cc1c(-c2cccc3ccccc23)cc(-c2cccc(OCC(=O)O)c2)[nH]c1=O | 71.3%
O=C(/C=C/c1cccc(OCc2ccc(F)cc2)c1)c1nc2ccccc2[nH]1 | 69.4%
CCOC(=O)C1=C(N)N(c2ccccc2)C2=C(C(=O)CC(C)(C)C2)C1c1cccc(Cl)c1Cl (stereo unspecified) | 75.5%
CC(C)c1ccc2c(N)c(C(=O)Nc3ccc(C(F)(F)F)cn3)sc2n1 | 62%
COc1ccc2cc([C@H](C)C(=O)N/N=C/c3ccc(Br)cc3)ccc2c1 | 83.3%
CC(=O)Oc1ccccc1C(=O)[Se]CC(=O)Nc1cccc(C(F)(F)F)c1 | -85% (active)
COc1ccc(NC(=O)c2sc3nc(C(C)C)ccc3c2N)cc1 | 72.5%
CC1=C(C(=O)OCc2ccccc2)C(c2c(O)cc(O)cc2O)n2c(nc3ccccc32)N1 (stereo unspecified) | 46.4%
N#Cc1ccc(/C=N/NC(=O)c2[nH]c3ccc(Br)cc3c2-c2ccccc2)o1 | 24.8%
CC1=C(C(=O)OC(C)C)C(c2cccc(O)c2)NC(=S)N1 (stereo unspecified) | 92%
COc1cc(-c2ccc(/C=N/NC(=O)c3[nH]c4ccc(Br)cc4c3-c3ccccc3)s2)cc(OC)c1OC | 96.9%

SMILES | growth
COc1cc(/C=C/C(=O)c2nnn(-c3ccc(Cl)cc3)c2C)cc(OC)c1OC | 54%
CC1=C(C(=O)OCc2ccccc2)C(c2ccc(-n3cncn3)cc2)n2c(nc3ccccc32)N1 (stereo unspecified) | 51.6%
COc1cc(-c2cc(-c3cccc(OCC(=O)O)c3)[nH]c(=O)c2C#N)cc(OC)c1OC | 81.8%
CSc1ccc(C(=O)Nc2ccc3nn(/C(C#N)=C/c4ccccn4)nc3c2)cc1 | -100% (active)
CSc1ccc(NC(=O)c2ccc3nn(/C(C#N)=C/c4ccccn4)nc3c2)cc1 | -99% (active)
CC1CCCCN1CCCNC(=O)N/C(N)=N/c1nc2ccccc2s1 (stereo unspecified) | 24.4%
O=C(O)c1ccc(-c2ccc(/C=N/NC(=O)c3[nH]c4ccc(Br)cc4c3-c3ccccc3)s2)cc1 | 24.7%
CSc1ccccc1NC(=O)c1ccc2nnn(/C(C#N)=C/c3ccccn3)c2c1 | -100% (active)
Clc1cccc(Cl)c1/C=C/c1cc(/C=C/c2ccc(Br)cc2)c2ccccc2n1 | 70.2%
C=C1CC[C@@H]2[C@]3(C)COC(c4cn[nH]c4-c4ccc(OC)cc4)O[C@@H]3CC[C@@]2(C)[C@@H]1C/C=C1/C(=O)OCC1O (stereo partly specified) | -44.2% (active)
CSc1ccc(C(=O)Nc2ccc3nnn(/C(C#N)=C/c4ccccn4)c3c2)cc1 | -100% (active)
CC(=O)Nc1cccc(Nc2nccc(N[C@@H](C)c3ccccc3)n2)c1 | 25.9%
O=C(N/N=C/c1ccc(-c2ccc(O)cc2)s1)c1[nH]c2ccc(Br)cc2c1-c1ccccc1 | 15.2%
COc1cc(CNC(=O)/C=C/c2ccc3c(c2)OCO3)ccc1OCc1cn(-c2cccc(C(F)(F)F)c2)nn1 | -4.4% (active)
O=C(O)c1ccc(-c2ccc(/C=N/NC(=O)c3[nH]c4ccc(Br)cc4c3-c3ccccc3)o2)cc1 | 24.5%
CCCCOc1ccc(NC(=O)c2sc3nc(C)ccc3c2N)cc1 | 1.84% (active)
Cc1ccc2c(N)c(C(=O)Nc3ccc(-c4ccccc4)cc3)sc2n1 | 56.1%
COc1ccc2nc(Nc3cccc(NC(=O)c4ccc(CN5CCCN(C)CC5)c(C(F)(F)F)c4)c3)ccc2c1 | -66.9% (active)
N#Cc1c(-c2cccnc2)cc(-c2ccc3ccccc3c2)[nH]c1=O | 79%
